Our source for the PBM binding z-score values is the supplement of paper PMC6555819.

The subject of this assay is VDR:RXRa (NR concentration 270 nM, RXRa partner concentration 90 nM). Briefly: PBM binding z-score (relative to random genomic background probes); higher = stronger binding; sequences stand for … in GC…GCGATTGACAGCGTAGAATGAAGG
How it is done:
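Protein-binding microarray (Agilent 4x180K custom design, double-stranded 60-nt probes: 5' GC cap, 34-nt variable region, 24-nt constant primer region; full probe sequence given). Purified or IVT nuclear receptor:RXRα heterodimers (3:1 NR:RXRα, mostly 270:90 nM) or homodimers were incubated for 1 h in PBS with 2% milk and no ligand, then detected with Alexa488 antibodies. Fluorescence from o1-orientation probes (~5 replicates averaged) was converted to z-scores against 500 random hg19 background probes. Variable regions are seed direct-repeat (DR0–DR5) sites, all their single-nucleotide variants and half-site ablations.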
Take CGAACTAGGTCAAAGGACATTGAAAGGCGACGTA: the PBM binding z-score was 1.88.

CGAACGAGGTCAAAGGACAGTGAAAGGCGACGTA displayed a PBM binding z-score of 5.02.

Regarding ATCGAAAGGTCGTGAGGTAAGTATACAGAAAGGC, the PBM binding z-score was 3.44.

Regarding ATCGAAAGGTCGAAGGTGCGTATACCCACCCGAA, the PBM binding z-score is 2.58.

As for TAGCCTAGGTCATTCAGGGGCAAGTATAGAAAGC, the PBM binding z-score was found to be 5.23.

In turn, CCTGCTAGGTCAAAGGTCAGCTAAAGCAGCTCGC showed a PBM binding z-score of 5.81.

For TGTCAATGTTCAAAGGTAACGTAAGTATCCACAC, the PBM binding z-score worked out at 0.373.

Turning to CGTCCAAGGTCATTGGAGGTCAGTGAAGACAGAT, the PBM binding z-score was determined as 7.03.

In the case of TTACCAAGGTGAAAGGTCGTTGCTGCACGCCTTG, the PBM binding z-score worked out at 3.19.

The sequence ACTAGTTGGTCAGCTGAGGTCACACCCAATTCGG displayed a PBM binding z-score of 4.19.

In the case of CGTCCAAGGACAATGCTAGGTCAGTGAAAGCATT, the PBM binding z-score amounted to 0.294.

In turn, CCTACTCGGCCAAAAAGGTCATTGATGCCGATAA displayed a PBM binding z-score of 4.9.

On to GGAACGAGGTCAAGTTGATAGCAGAGTTTGATGG, for which the PBM binding z-score was 5.84.

In turn, CGTCAAAGGTCAAGGTCAGTGAAAGAGACTCGAA registered a PBM binding z-score of 5.77.

AGAATGAGGTCAAGATCAGGGAAACAGAATACAT had a PBM binding z-score of 4.93.

For the sequence CCTTACGGGTCACTGACAGGTTATAGCGTTTGGA, the PBM binding z-score amounted to 3.63.

On to AATACAGGGTCACGAGGCCAGAGTAGGTACGAAT, for which the PBM binding z-score amounted to 5.41.

GCTTACAGGTCAAAGGTTATAGCATGAATAGAAT yielded a PBM binding z-score of 5.51.

For the sequence CGAACAAGGTCACCAGGACAGTGAAGAGGTTGGA, the PBM binding z-score turned out to be 4.8.

Sequence TCTAGTTGGTCACGGAGGACACACACGACGGGTA came in with a PBM binding z-score of 2.67.

ATCGAAAGGTCATGAGGTGAGTATACAGAAAGGC gave a PBM binding z-score of 5.78.

The sequence CCTTACGGGTCACTCCAGGTTATATCATCGGAGT came in with a PBM binding z-score of 4.52.

In turn, CCAGACAGGTGAGAAGGTAACTCAGCCTCGATTA displayed a PBM binding z-score of 0.116.

Consider CCTACTGGTCCAAGGTCATTGATCAGTCAAAGCA, for which the PBM binding z-score is 3.79.

In turn, TAGCCTAGGGCATTCAGGGGCCAGTATAGAAAGC yielded a PBM binding z-score of -0.213.

For GTTACAGGGTCAAGGCCAGAGTACGCGTATTGAT, the PBM binding z-score was 4.45.

Sequence CAAAATAGGTCACAGAGGTCAAAGTCCGTGCGTA yielded a PBM binding z-score of 8.21.

Sequence TCTCGGAGGAAACGAAAGGTCAGAGCTCGACATC returned a PBM binding z-score of 2.44.

Turning to AATACAGGGTGACTAGGCCAGAGTAGGTACGAAT, the PBM binding z-score came out at 0.257.

Regarding TCTAGTCGGTCAAAGGTCACACACTCGAAATGCG, the PBM binding z-score stood at 5.65.

Consider AGAATGAGGTCATTAAGATCAGGGAATTGCGGTC, for which the PBM binding z-score worked out at 5.8.

AGAATGAGGTTAAACGTAGATCAGGGAAGAAAGT: the PBM binding z-score worked out at 2.03.

GATATAGGGTCAGCTAGAGGCCAGAGTATGGAAA had a PBM binding z-score of 3.42.

Turning to CGAACTAGGTCAAGGCCAGTGAATCTCCGCACGC, the PBM binding z-score was 1.31.

Regarding CGTCCGAGGTCATAGGAGGTCAGTGAAGACAGAT, the PBM binding z-score was found to be 7.1.

CCTTACGGGTCCCTCCAGGTTATAGCATCGGAGT had a PBM binding z-score of 0.0642.

CCGAGAAGGTTACGAGGGGGCATTCAGTGCGAAT: the PBM binding z-score amounted to 6.24.

ATATGTAGGATAGCTGGGGTCATTCAGACTAGGC gave a PBM binding z-score of 4.86.

CCTCGGAGGACAACAGGAGGTCATAGCTGCCAGA had a PBM binding z-score of 3.57.

In the case of AGAATGGGGTTACCAAAGATCAGGGAAACGCTTG, the PBM binding z-score turned out to be 2.66.
